Article PMC5540273 (PLoS ONE, 2017)
Several values for one entry are separate records, joined by “and”; a condition that tells them apart may be missing. Equal values may be shown once. Read-outs that look alike come from different tables or passages of the source.

Tests used:
NEK7 = conditions: n = 1
NEK9 = conditions: n = 1
NIK = system: T1, NIK; conditions: n = 1
T1 construct: gene MAP3K14

NIM1 = system: T2, NIM1; conditions: n = 1
T2 construct: gene MGC42105

NLK = conditions: n = 1
OSR1 = system: T3, OSR1; conditions: n = 1
T3 construct: gene OXSR1

PAK1 = conditions: n = 1
PAK2 = conditions: n = 1
PAK3 = conditions: n = 1
PAK4 = conditions: concentration: 1 μM, replicates: in singlicate; n = 1
[1] = concentration: 1 μM, replicates: in singlicate
[2] = concentration: 1 μM,replicates: in singlicate, 1 µM
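Note: KINOMEscan kinase panel screen.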

With `COc1ccc(Nc2nccc(NCCNC(=O)Nc3ccccc3F)n2)cc1` [GSK1379901] the “%Inh” value (NEK7; [1]) was 0%, the “%Inh” value (NEK9; [1]) was 0% and the “%Inh” value (NIK; [1]) was 9%. The “%Inh” value (NIM1; [1]) was 9%, the “%Inh” value (NLK; [1]) was 7% and the “%Inh” value (OSR1; [1]) was 8%. For the same compound, the “%Inh” value (PAK1; [1]) was 0%, the “%Inh” value (PAK2; [1]) was 0% and the “%Inh” value (PAK3; [1]) was 0%. For the same compound, the “%Inh” value (PAK4) was 0%.

In the case of `O=C(O)COc1ncnc2cc(-c3ccc4[nH]ncc4c3)sc12`, the “%Inh” value (NEK7; [1]) was 5%, the “%Inh” value (NEK9; [1]) was 0% and the “%Inh” value (NIK; [1]) was 0%. For the same compound, the “%Inh” value (NIM1; [1]) was 26%, the “%Inh” value (NLK; [1]) was 0% and the “%Inh” value (OSR1; [1]) was 34%. For the same compound, the “%Inh” value (PAK1; [1]) was 5%, the “%Inh” value (PAK2; [1]) was 3% and the “%Inh” value (PAK3; [1]) was 3%. The “%Inh” value (PAK4) was 0%.

For `CC(C)(C)c1ccc(C(=O)Nc2cn3cc(Cl)ccc3n2)cc1`, the “%Inh” value (NEK7; [1]) was 0%, the “%Inh” value (NEK9; [1]) was 0% and the “%Inh” value (NIK; [1]) was 0%. The “%Inh” value (NIM1; [1]) was 0%, the “%Inh” value (NLK; [1]) was 0% and the “%Inh” value (OSR1; [1]) was 0%. For the same compound, the “%Inh” value (PAK1; [1]) was 0%, the “%Inh” value (PAK2; [1]) was 14% and the “%Inh” value (PAK3; [1]) was 0%. The “%Inh” value (PAK4) was 0%.

For `COc1cccc(-c2cc(-c3c[nH]nc3-c3ccccn3)ccn2)c1` [GW680338], the “%Inh” value (NEK7; [1]) was 0%, the “%Inh” value (NEK9; [1]) was 1% and the “%Inh” value (NIK; [1]) was 19%. For the same compound, the “%Inh” value (NIM1; [1]) was 21%, the “%Inh” value (NLK; [1]) was 6% and the “%Inh” value (OSR1; [1]) was 0%. The “%Inh” value (PAK1; [1]) was 0%, the “%Inh” value (PAK2; [1]) was 0% and the “%Inh” value (PAK3; [1]) was 9%. The “%Inh” value (PAK4) was 9%.

`NC(=O)c1nnc2ccccc2c1N` was tested, and the “%Inh” value (NEK7; [1]) was 0%, the “%Inh” value (NEK9; [1]) was 0% and the “%Inh” value (NIK; [1]) was 69%. The “%Inh” value (NIM1; [1]) was 14%, the “%Inh” value (NLK; [1]) was 2% and the “%Inh” value (OSR1; [1]) was 31%. For the same compound, the “%Inh” value (PAK1; [1]) was 0%, the “%Inh” value (PAK2; [1]) was 7% and the “%Inh” value (PAK3; [1]) was 5%. The “%Inh” value (PAK4) was 0%.

For `CC1=C(C(=O)Nc2cc3cn[nH]c3cc2F)C(c2ccc(C(F)(F)F)cc2)CC(=O)N1` (stereo not drawn) [GSK429286], the “%Inh” value (NEK7; [1]) was 0%, the “%Inh” value (NEK9; [1]) was 0% and the “%Inh” value (NIK; [1]) was 27%. The “%Inh” value (NIM1; [1]) was 12%, the “%Inh” value (NLK; [1]) was 13% and the “%Inh” value (OSR1; [1]) was 18%. The “%Inh” value (PAK1; [1]) was 0%, the “%Inh” value (PAK2; [1]) was 4% and the “%Inh” value (PAK3; [1]) was 45%. The “%Inh” value (PAK4) was 0%.

With `Fc1cc(Cl)ccc1Nc1ccnc2cc(-c3ccc(CN4CCCCC4)o3)ccc12` [GW560116] the “%Inh” value (NEK7; [1]) was 0%, the “%Inh” value (NEK9; [1]) was 0% and the “%Inh” value (NIK; [1]) was 10%. The “%Inh” value (NIM1; [1]) was 0%, the “%Inh” value (NLK; [1]) was 16% and the “%Inh” value (OSR1; [1]) was 0%. The “%Inh” value (PAK1; [1]) was 2%, the “%Inh” value (PAK2; [1]) was 5% and the “%Inh” value (PAK3; [1]) was 0%. The “%Inh” value (PAK4) was 0%.

With `COc1ccc(C2=C(Nc3cccc(C(=O)O)c3)C(=O)NC2=O)cc1` [SB-390765] the “%Inh” value (NEK7; [1]) was 28%, the “%Inh” value (NEK9; [1]) was 2% and the “%Inh” value (NIK; [1]) was 10%. For the same compound, the “%Inh” value (NIM1; [1]) was 45%, the “%Inh” value (NLK; [1]) was 1% and the “%Inh” value (OSR1; [1]) was 22%. For the same compound, the “%Inh” value (PAK1; [1]) was 0%, the “%Inh” value (PAK2; [1]) was 27% and the “%Inh” value (PAK3; [1]) was 0%. The “%Inh” value (PAK4) was 0%.

In the case of `CSc1nn2c(=O)cc(N3CCOCC3)nc2n1Cc1cccc(C(F)(F)F)c1C` [GSK2363608], the “%Inh” value (NEK7; [2]) was 3% and 0%, the “%Inh” value (NEK9; [2]) was 22% and 2% and the “%Inh” value (NIK; [2]) was 0% and 6%. For the same compound, the “%Inh” value (NIM1; [2]) was 2% and 12%, the “%Inh” value (NLK; [2]) was 2% and 37% and the “%Inh” value (OSR1; [2]) was 15% and 7%. For the same compound, the “%Inh” value (PAK1; [2]) was 0% and 38%, the “%Inh” value (PAK2; [2]) was 0% and 37% and the “%Inh” value (PAK3; [2]) was 8% and 0%. For the same compound, the “%Inh” value (PAK4) was 0%.
